Measured values taken from PubChem BioAssay (NCATS).
Records with an inconclusive call do not appear. A call without a number means that no potency is given here. Calls of active or inactive are those of the source. The call rests on the fitted dose curve; in most records, active means well fitted inhibition curve with a large enough effect; inconclusive means small, poorly fitted or top-dose-only effect; inactive means flat fitted curve, though single readings scatter.

What follows are compounds tested against Calcium and integrin-binding protein 1 (Homo sapiens) (UniProt Q99828) (assay: Primary qHTS for Identification of Calcium Integrin Binding Protein 1 (CIB1) Competitor (AID 1508620; further: top concentration of the series differs between compounds)). Details: CIB1-GST / FITC-alphaIIb peptide fluorescence polarization; series mostly up to 57.7 µM.
Outline: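 Fluorescence polarization competition: GST-tagged CIB1 (1 uM final) preincubated with compound 15 min at room temperature, then FITC-labelled alphaIIb peptide (100 nM final) added. After 15 min at room temperature, polarization read at Ex 480/Em 540.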

Sequence of Calcium and integrin-binding protein 1 (Homo sapiens) (Q99828 whole entry, looked up): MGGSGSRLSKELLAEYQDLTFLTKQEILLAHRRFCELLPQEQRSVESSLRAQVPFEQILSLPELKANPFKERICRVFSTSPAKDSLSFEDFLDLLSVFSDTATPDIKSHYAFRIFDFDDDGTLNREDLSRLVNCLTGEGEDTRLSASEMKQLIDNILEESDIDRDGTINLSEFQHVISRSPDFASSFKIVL

Row | SMILES | Potency
1 | Clc1ccc(-c2nc3sccn3c2C=NOCc2ccc(Cl)c(Cl)c2)cc1 | inactive
2 | Cn1cc(C=C2C(=O)Nc3cccnc32)c2ccccc21 | inactive
3 | CN(C)C1CCN(C(=O)c2ccc(NC(=O)Nc3nc(N4CCOCC4)nc(N4CCOCC4)n3)cc2)CC1 | inactive
4 | CN1[C@@H]2CCC[C@@H]1CC(NC(=O)c1nn(C)c3ccccc13)C2 (some centres undefined) | inactive
5 | NC1=N[C@@]2(c3cc(NC(=O)c4ccc(F)cn4)ccc3F)COC[C@@H]2CS1 | inactive
6 | O=C(NCc1ccccc1)c1csc(Nc2ccncn2)n1 | inactive
7 | COc1ccc2c(Oc3ccc(NC(=O)c4c(C)n(CC(C)(C)O)n(-c5ccccc5)c4=O)cc3F)ccnc2c1 | inactive
8 | COC(=O)N[C@H](C(=O)N1CCC[C@@H]1c1ncc(-c2ccc(-c3ccc(-c4cnc([C@@H]5CCCN5C(=O)[C@@H](NC(=O)OC)C(C)C)[nH]4)cc3)cc2)[nH]1)C(C)C | inactive
9 | COCCCCC(=NOCCN)c1ccc(C(F)(F)F)cc1 | inactive
10 | O=C1Nc2ccc(Cl)cc2C(C#CC2CC2)(C(F)(F)F)O1 (centres undefined) | inactive
11 | OC[C@H]1O[C@@H](n2cnc3c2NC=NC[C@@H]3O)C[C@H]1O | inactive
12 | CC[C@@H]1C=C(C)C[C@H](C)C[C@H](OC)[C@H]2O[C@@](O)(C(=O)C(=O)N3CCCC[C@@H]3C(=O)O[C@H](C(C)=C[C@@H]3CC[C@H](Cl)[C@H](OC)C3)[C@H](C)[C@@H](O)CC1=O)[C@H](C)C[C@H]2OC | inactive
13 | COc1ccc(-c2oc3c(CC=C(C)C)c(OC4O[C@H](CO)[C@@H](O)[C@H](O)[C@@H]4O)cc(O)c3c(=O)c2OC2O[C@@H](C)[C@H](O)[C@@H](O)[C@@H]2O)cc1 (some centres undefined) | inactive
14 | COc1ccc(C2Sc3ccccc3N(CCN(C)C)C(=O)C2OC(C)=O)cc1 (centres undefined) | inactive
15 | CCC(CC)[C@H](NC(C)=O)[C@@H]1[C@H](O)[C@@H](C(=O)O)C[C@@H]1N=C(N)N | inactive
16 | C[C@H]1[C@H](NC(=O)C(=NOC(C)(C)C(=O)O)c2csc(N)n2)C(=O)N1S(=O)(=O)O | inactive
17 | COc1ccc(Cc2ccc(NC(N)=O)cc2)cc1-c1cccc(Cl)c1 | inactive

Row | SMILES | Potency
18 | CO[C@H]1C[C@@H]2CC[C@@H](C)[C@@](O)(O2)C(=O)C(=O)N2CCCC[C@@H]2C(=O)O[C@H]([C@H](C)C[C@@H]2CC[C@H](OP(C)(C)=O)[C@H](OC)C2)CC(=O)[C@H](C)C=C(C)[C@@H](O)[C@@H](OC)C(=O)[C@H](C)C[C@H](C)C=CC=CC=C1C | inactive
19 | NC(=O)c1cccc2[nH]c(-c3ccc([C@H]4CCCN4)cc3F)nc12 | inactive
20 | CCS(=O)(=O)N1CC(CC#N)(n2cc(-c3ncnc4[nH]ccc34)cn2)C1 | inactive
21 | O=C1NC(=O)C(=Cc2ccc3nccnc3c2)S1 | inactive
22 | Cc1ccc(Nc2cc(-c3cccc(N4C(=O)c5ccccc5C4=O)c3)ncn2)cc1NS(C)(=O)=O | inactive
23 | COc1ccc(-c2coc3cc(O)ccc3c2=O)cc1 | inactive
24 | Cc1[nH]c(C=C2C(=O)Nc3ccc(S(=O)(=O)Cc4c(Cl)cccc4Cl)cc32)c(C)c1C(=O)N1CCC[C@H]1CN1CCCC1 | inactive
25 | Oc1ccc(C2CCN(c3ccnc4ccccc34)CC2)cc1O | inactive
26 | CNC(=O)c1ccccc1Sc1ccc2c(C=Cc3ccccn3)n[nH]c2c1 | inactive
27 | O=c1c(-c2ccc(O)cc2)coc2cc(OC3O[C@H](CO)[C@H](O)[C@H](O)[C@H]3O)cc(O)c12 (some centres undefined) | inactive
28 | NC1CCC(Nc2nc(Nc3ccc(C(=O)N4CCCCC4)cc3)c3ncn(-c4cccc(F)c4)c3n2)CC1 (centres undefined) | inactive
29 | CS(=O)c1ccc(-c2nc(-c3ccc(F)cc3)c(-c3ccncc3)[nH]2)cc1 (centres undefined) | inactive
30 | CC(=O)O[C@]1(C(C)=O)CC[C@@H]2[C@@H]3C[C@H](C)C4=CC(=O)CC[C@]4(C)[C@H]3CC[C@@]21C | inactive
31 | CC[C@@]1(O)C[C@H](O[C@H]2C[C@H](N(C)C)[C@H](O[C@H]3C[C@H](O)[C@H](O[C@H]4CCC(=O)[C@H](C)O4)[C@H](C)O3)[C@H](C)O2)c2c(cc3c(c2O)C(=O)c2c(O)cccc2C3=O)[C@@H]1C(=O)OC | inactive
32 | Oc1ccc(C2=Cc3ccc(O)cc3OC2)cc1 | inactive
33 | Cc1ccn(-c2ccc(-c3ncco3)cc2)c(=O)c1-c1ccc2nc(N)ncc2c1 | inactive
34 | CC(=O)N(C)C1(c2ccccc2)CCN(CCC[C@]2(c3ccc(Cl)c(Cl)c3)CCCN(C(=O)c3ccccc3)C2)CC1 | inactive
